# CYP2C19 act: activators of human cytochrome P450 2C19; P33261; recombinant CYP2C19, luciferin-H EGE luminescence; hits give high values; 0 = fully inhibited enzyme, 1 = untreated enzyme; activation factor at 5 µM; 96,000 tested, under 10 active; AID 1025;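 active means activation factor of at least 2 at 5 µM in the primary screen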;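 further: 0 = wells with 2.5 mM tranylcypromine and 1 = vehicle-only wells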
# Target sequence (P33261 whole entry, looked up): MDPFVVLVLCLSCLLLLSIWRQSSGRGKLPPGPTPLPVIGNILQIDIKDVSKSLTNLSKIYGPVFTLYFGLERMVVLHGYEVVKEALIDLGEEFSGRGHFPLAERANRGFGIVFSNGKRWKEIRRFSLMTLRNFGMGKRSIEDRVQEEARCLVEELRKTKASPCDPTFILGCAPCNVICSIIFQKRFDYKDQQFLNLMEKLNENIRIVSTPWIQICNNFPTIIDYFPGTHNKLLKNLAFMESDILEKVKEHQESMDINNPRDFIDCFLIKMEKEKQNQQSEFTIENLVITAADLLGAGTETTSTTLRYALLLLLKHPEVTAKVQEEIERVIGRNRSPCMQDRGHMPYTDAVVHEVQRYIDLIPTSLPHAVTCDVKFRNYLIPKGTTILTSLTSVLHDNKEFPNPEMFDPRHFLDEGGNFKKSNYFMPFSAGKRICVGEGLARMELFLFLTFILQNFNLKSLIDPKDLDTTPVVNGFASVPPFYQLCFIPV
# CYP2C19 inhib: human CYP2C19 inhibition | CYP2C19 Supersomes, luciferin-H EGE luminescence, 30 min | 96,000 tested, 21% active | inhibition, % at 5 µM;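 active means CYP2C19 inhibition above a set limit at 5 µM in the primary screen, cut at about 50% in these data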;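 further: plate controls were negative control wells for no effect and 2.5 mM tranylcypromine positive control for full effect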
# PLAP act: activators of human placental alkaline phosphatase; P05187; purified PLAP enzyme, luminescent substrate read-out; hits give high values; activation fold at 20 µM; 96,000 tested, 1.2% active; AID 696; in the data active means activation fold above about 2
# CYP2C9 activ: activators of human CYP2C9 | activation factor at 5 µM | 96,000 tested, 1.4% active | recombinant CYP2C9, luciferin-H conversion, luminescence; hits give high values; factor 1 = untreated enzyme, 0 = blocked | AID 1024;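 active means activation factor of 2 or more for CYP2C9 at a 5 µM dose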;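 further: 0 = sulfaphenazole-blocked wells and 1 = vehicle-only wells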
# CYP2C9 inh: inhibitors of human CYP2C9; P11712; CYP2C9 Supersomes, luciferin-H conversion, luminescence; inhibition, % at 5 µM; 96,000 tested, 20% active; AID 777;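 active means blocking of liver enzyme CYP2C9 beyond about 50% at 5 µM, limit read from the data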
# An asterisk follows results filed as active. Rows were chosen to be rich in hits. Some 31% of all compounds tested hit in one or more screens of this group.
SMILES,CYP2C19 act,CYP2C19 inhib,PLAP act,CYP2C9 activ,CYP2C9 inh
Cc1ccccc1NC(=S)NC(=O)c1cc(-c2ccccc2)nc2ccccc12,0.9,11,1,0.5,46
FC(F)(F)c1cc(-c2ccccc2)nc(NCc2cccnc2)n1,0.1,93*,0.9,0.3,73*
Cc1cccc(N2CCN(CC(=O)Nc3nccs3)CC2)c1C,0.2,82*,2.3*,0.4,62*
COc1ccc(NC(=O)CC#N)cc1OC,1.1,-6,1.1,1,-2
Cc1ccc(C(=O)Nc2ccc3c(c2)OCO3)cc1S(=O)(=O)N1CCCC1,0.5,46,0.8,0.4,58*
O=C(CCC1CCCC1)N1CCN(C(=O)c2cccnc2)CC1,0.3,70*,1.3,1,1
Cc1ccc2nc(C3CCN(S(=O)(=O)c4ccc5ccccc5c4)CC3)[nH]c2c1,0.6,38,1.7,3*,-195
COc1cccc(C2C=C(c3ccc(OC)cc3OC)Nc3nnnn32)c1 (stereo not given),0.4,58*,1.4,0.2,77*
O=C(CN1CCN(c2ccccn2)CC1)Nc1ccc2ccccc2c1,0.7,28,1.5,0.4,55*
CCSc1nnc(NC(=O)NC(CC)(C(F)(F)F)C(F)(F)F)s1,0.9,9,1,0.8,22
COc1ccc(S(=O)(=O)NC(C)C(=O)Nc2ccccc2F)cc1 (stereo not given),0.6,43,0.9,1,3
O=S(=O)(NC1c2cccc3cccc(c23)C1N1CCN(CCO)CC1)c1ccccc1 (stereo not given),0.6,38,1.6,0.8,24
CCCc1cc(C(=O)NCc2ccco2)no1,0.7,28,0.9,0.9,6
O=S(=O)(c1ccc(OCC(O)CN2CCN(c3ccccc3)CC2)cc1)N1CCOCC1 (stereo not given),0.4,64*,1.4,0.7,34
Cn1cnnc1SCC(=O)NC(=O)NC1CCCC1,0.7,27,1,0.9,9
CCn1c(SCc2ccccc2Cl)nc2ccccc21,0.6,39,0.9,1.2,-19
CCCOC(=O)C1C2C=CC(C3CC23)C1C(=O)OCC(=O)c1ccccc1 (stereo not given),0.1,91*,1.3,0.3,73*
COc1cccc(OCc2cc(/C=N/NC(=O)c3ccn[nH]3)ccc2OC)c1,0.7,26,1.5,0.6,41
CCOc1cc(-c2c(C#N)c(N)nc3c2CCCC3C)ccc1O (stereo not given),0.6,36,0.9,0.8,21
Cn1cccc1C(=O)NC(=O)CSc1nnc(C2CC2)n1-c1ccccc1,0.4,55*,1,0.9,7
NC(=O)C(c1cccc(Cl)c1)c1ncc(C(F)(F)F)cc1Cl (stereo not given),0.6,41,0.9,1,3
CCCc1cc(-c2n[nH]c(=S)n2C(C)c2ccccc2)cs1 (stereo not given),0.2,81*,1.5,0,97*
O=C(COc1cccc2ccccc12)Nc1nc2ccccc2[nH]1,0.9,12,1.5,1.6,-59
COc1ccc(S(=O)(=O)N(CC(=O)N2CCN(C)CC2)c2ccc(C)cc2)cc1OC,0.6,38,1.4,0.9,9
O=C(COc1cccc2ccccc12)N1c2ccccc2CCc2ccccc21,0.2,76*,1.3,0.2,84*
SMILES,CYP2C19 act,CYP2C19 inhib,PLAP act,CYP2C9 activ,CYP2C9 inh
CCCCP(=O)(CCCC)Cc1ccccc1O,1.1,-9,0.9,1.1,-15
N#Cc1nc(COc2ccccc2F)oc1N1CCCCCC1,0.7,33,0.7,0.6,45
O=C(NC1C(=O)NNC1c1ccccc1)c1ccc(F)cc1 (stereo not given),0.8,16,1.2,0.7,30
Cc1ccccc1NC(=S)NC1CC2CCC(C1)N2Cc1ccco1 (stereo not given),1.1,-8,1.1,1.1,-6
Cc1ccc(NC(=O)Cn2cccc2)c(C)c1,0.3,71*,1.2,1,0
COc1cccc(C2CC(c3ccccc3Cl)n3nc(N)nc3N2)c1 (stereo not given),0.2,85*,1.8,0.8,17
O=C(NNC(=S)NCc1ccco1)c1ccc(Cl)s1,0.5,46,1.3,0.4,55*
CC1CCN(CC(=O)Nc2sc3c(c2C#N)CCC3)CC1,0.6,43,1,0.4,56*
Cc1ccc(S(=O)(=O)/N=C2/C=C(C3C(=O)CC(C)(C)CC3=O)C(=O)c3ccccc32)cc1,1,0,1.2,0.4,62*
C=CCOc1ccc(Cl)cc1C(=O)O,1.1,-13,1.1,1.1,-7
C=CCn1c(=O)c2c(C)c(C)sc2n2c(Nc3ccc(OC)cc3)nnc12,0.8,23,0.9,0.1,91*
COc1ccc(OC)c(-c2csc3nnc(SCC(=O)Nc4ccc(NC(C)=O)cc4)n23)c1,0.8,24,1.5,0.5,53*
COc1ccc(-c2cc(=Nc3ccc(C)cc3)c3ccccc3o2)cc1,0.7,34,1.1,0.5,53*
C1CCC(n2nnnc2CN2CCCC2)CC1,0.9,13,0.9,1,4
Clc1ccc(-n2ncc3c(NCCN4CCOCC4)ncnc32)cc1,0.9,13,1.1,1,2
Cc1c(NC(=O)c2ccc3ncccc3c2)c(=O)n(-c2ccccc2)n1C,1,2,1,0.9,10
CCOC(=O)c1sc(C)c2c1NC1(CCCCC1)NC2=O,0.6,40,1,0.5,47
Cn1c(-c2ccc(F)cc2)cnc1NCc1ccc(C#N)cc1,0.4,64*,1,0.4,57*
CCCC(=O)c1c(NC)cc(C)oc1=O,0.9,6,1,1.1,-10
Cc1c(C(=O)NC(C)c2ccncc2)oc2ccccc12 (stereo not given),0.2,82*,1.1,0.2,83*
CCCNc1nc2c(c(=O)[nH]c(=O)n2C)n1CCC(C)C,0.9,10,0.8,0.5,49
Cc1nn(Cc2ccc([N+](=O)[O-])cc2)c(=O)n1-c1ccc(F)cc1,0.5,46,0.9,0.1,86*
CCCCN1C(=S)SC(C)(C)C1/[N+]([O-])=C/c1cccnc1 (stereo not given),0.7,31,0.8,0.7,31
Cc1ccc(S(=O)(=O)Nc2cccc(C(=O)Nc3cc(C)ccn3)c2)cc1,0.7,28,0.9,0.7,31
Cc1ccc2oc(=O)c3cc(C(=O)NCc4ccco4)sc3c2c1,0.6,44,0.9,2.1*,-106
CCC/C(O)=C1\C(=O)CC(c2ccccc2)CC1=NC (stereo not given),0.9,7,1.7,1.2,-24

# Bioassay records as filed in PubChem.
